Screening data (PubChem)
TMEM16A act = activators or potentiators of mouse TMEM16A chloride channel. Q8BHY3. AID 623877. HEK293 TMEM16A/YFP-H148Q/I152L, iodide quench fluorescence; stronger effect = lower value. B-score at 10 µM. 0.3% of 340,000 active;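 active means fluorescence-ratio B-score plate-corrected deviation score at least 3 library SD below zero, with starting fluorescence score within 5 deviations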;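 further: channel opened by trigger with iodide after compound preincubation; score built on the fluorescence ratio of max minus min over baseline; more negative score means more quench and so TMEM16A activation or potentiation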
Target sequence (Q8BHY3 whole entry, looked up): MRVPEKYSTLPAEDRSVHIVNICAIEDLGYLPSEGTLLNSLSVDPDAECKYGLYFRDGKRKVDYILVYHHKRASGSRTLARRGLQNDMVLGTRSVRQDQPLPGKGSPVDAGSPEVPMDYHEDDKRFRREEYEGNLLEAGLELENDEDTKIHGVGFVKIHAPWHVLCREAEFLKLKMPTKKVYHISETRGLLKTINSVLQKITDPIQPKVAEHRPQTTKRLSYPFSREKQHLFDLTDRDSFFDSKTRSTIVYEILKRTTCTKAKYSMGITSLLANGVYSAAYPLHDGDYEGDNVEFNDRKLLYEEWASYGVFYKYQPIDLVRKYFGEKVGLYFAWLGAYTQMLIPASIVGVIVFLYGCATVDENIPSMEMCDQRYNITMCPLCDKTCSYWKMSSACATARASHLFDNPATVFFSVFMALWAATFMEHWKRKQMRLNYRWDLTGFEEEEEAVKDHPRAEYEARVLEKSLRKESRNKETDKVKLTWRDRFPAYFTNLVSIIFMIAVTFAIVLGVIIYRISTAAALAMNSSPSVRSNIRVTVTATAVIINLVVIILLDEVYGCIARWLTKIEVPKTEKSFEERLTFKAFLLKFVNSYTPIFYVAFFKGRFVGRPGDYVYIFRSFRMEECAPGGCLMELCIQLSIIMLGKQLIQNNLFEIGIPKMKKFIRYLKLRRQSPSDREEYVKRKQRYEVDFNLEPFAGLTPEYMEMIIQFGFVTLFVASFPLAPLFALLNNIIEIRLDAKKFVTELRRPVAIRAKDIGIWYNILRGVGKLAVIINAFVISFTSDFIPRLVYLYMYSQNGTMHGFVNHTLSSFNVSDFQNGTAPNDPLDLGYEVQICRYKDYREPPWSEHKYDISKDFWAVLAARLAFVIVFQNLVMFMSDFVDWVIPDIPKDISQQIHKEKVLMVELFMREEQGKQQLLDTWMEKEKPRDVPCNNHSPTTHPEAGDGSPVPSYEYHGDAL
CRFBP-R2 block = CRF-BP/CRF-R2 complex antagonism | HEK293 CRF-R2/CRF-BP, CRF-induced calcium fluorescence | inhibition, % at 11.8 µM | 0.59% of 350,000 active | AID 588475;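 active means inhibition of the ligand-induced calcium signal above about 50% at the single tested concentration, limit read from the data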
CRFR2-BP ag = agonists of human CRF-binding protein/CRF-R2 receptor complex; HEK293 CRF-R2/CRF-BP, calcium dye fluorescence (FLIPR); percent of saturating CRF peptide response; activation, % at 13.2 µM; 0.46% of 350,000 active; AID 588473;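 active means activation of at least 50%, plus an integration ratio under a set limit after plate pattern correction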
cardiac RTF act = cardiac RTF calcium sensitization; P19429+P45379; IANBD-labeled TnC RTF fluorescence at EC20 calcium; 0% EC20 calcium, 100% full calcium; activation, % at 7.2 µM; 0.24% of 340,000 active; AID 493008;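 active means activation above the mean over all tested compounds plus 3 SD, cut at about 30% in these data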;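 further: rise in fluorescence read as greater calcium sensitivity of cardiac thin filaments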
RTF Ca sens inh = cardiac RTF calcium desensitization; AID 493244; inhibition, % at 7.15 µM; P19429+P45379; IANBD-labeled cardiac RTF, Ca2+ fluorescence; 0.12% of 340,000 active;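 active means inhibition above the mean inhibition of all tested compounds plus 3 SD, cut at about 17% in these data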;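 further: assay run at fixed EC70 calcium of 1.6 mM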
ANO1 block = mouse TMEM16A channel inhibition, primary screen; Q8BHY3; HEK293 TMEM16A/YFP iodide influx fluorescence, ionomycin; normalized B-score (activity score, 25-100; higher = stronger inhibition) at 10 µM; 1.2% of 310,000 active; AID 588511;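 active means ratio plate-corrected score three or more library SD toward inhibition, starting fluorescence score within five deviations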;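 further: score derived from kinetic fluorescence span divided by baseline fluorescence per well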
Large screens that a line does not name were inactive. This is a sample that favours compounds with a hit; in the whole collection about 2.4% have one here.

Cc1ccccc1OCC(=O)NNC(=O)c1ccoc1C	none (no result: ANO1 block)
CC(=O)c1cc(Cl)ccc1OCc1cccc(S(=O)(=O)N2CCOCC2)c1	none
NC(=O)c1cn(-c2ccccc2)nc1-c1cc2ccccc2oc1=O	none
COc1ccc(NC(=O)c2cccc(S(=O)(=O)Nc3ccc(Br)cc3)c2)cn1	ANO1 block 25
COc1[nH]c(/N=C/c2ccccc2)c(C#N)c1C#N	cardiac RTF act 106
COc1ccc(C(C(=O)NC2CCCC2)N(C(=O)c2ccoc2C)c2ccccc2)cc1 (configuration not stated)	none
COc1cccc(NC(=O)COC(=O)C2CC2)c1	none (no result: ANO1 block)
O=C(C[C@H]1C/C=C\C[C@@H](Cc2ccc(F)cc2)C(=O)O[C@H](c2ccccc2)CNC1=O)NCCO	CRFBP-R2 block 84 (no result: ANO1 block)
COc1ccccc1NC(=O)C(C)Sc1nc(-c2ccccc2)cn1N (configuration not stated)	none (no result: ANO1 block)
CCCCn1c(NC(=O)CC)c(C#N)c2nc3ccccc3nc21	none
Cc1cc(NCc2ccccc2)n2ncc(-c3ccccc3)c2n1	none
COc1ccccc1N1CCN(C(=O)CSc2nc3ccccc3[nH]2)CC1	ANO1 block 25
[O-][n+]1c2c(c3c4non(O)c4ccc31)CCCC2	CRFBP-R2 block 53, CRFR2-BP ag 85, ANO1 block 100
COc1c(F)c(F)c(C(=O)O)c(Nc2cccc(C)c2)c1F	none (no result: cardiac RTF act, RTF Ca sens inh)
CCC(C)[C@H](NC(=O)N1CCC(C)CC1)C(=O)OC (some centres not stated)	cardiac RTF act 44
CCOC(=O)c1n[nH]c(=O)c2ccccc12	none (no result: cardiac RTF act, RTF Ca sens inh)
CC(C)N1CCc2c(sc(NC(=S)NC(=O)c3ccccc3)c2C#N)C1	CRFR2-BP ag 55
Cc1nnc(SCc2nnc(-c3ccccc3Br)o2)s1	TMEM16A act -7.9
CN(/N=C/c1cc(Cl)cc(Cl)c1O)C(=S)NC(C)(C)C	ANO1 block 100
CCOc1cc(CNCCO)cc(Br)c1OCc1ccc(Cl)cc1Cl	ANO1 block 100
CCc1ccc(/C=C2/SC(N3CCOCC3)=NC2=O)cc1	none
Cc1ccc(OCC(=O)NNC(=O)c2ccc3c(=O)n4c(nc3c2)CCC4)cc1	none
CN1CCN(C2CCCCC2NS(=O)(=O)c2ccc(Cl)cc2)CC1 (configuration not stated)	none
Cc1c(C(C)C)c(=O)n(-c2ccc(S(=O)(=O)NCc3ccccc3)cc2)n1C	ANO1 block 25
CC(C)CCOc1ccc(C(=O)NNC(=O)CNC(=O)c2ccccc2F)cc1	none (no result: ANO1 block)
CCC(C)[C@H](NC(=O)N1CCn2c1nc1ccccc12)C(=O)NCc1ccccc1 (some centres not stated)	none
COc1ccc(C2C(C(=O)NCCN3CCOCC3)c3ccccc3C(=O)N2C2CCCCC2)cc1 (configuration not stated)	none (no result: TMEM16A act, cardiac RTF act, RTF Ca sens inh)
Fc1ccc(C(CNC(=S)NC2CCCCC2)N2CCOCC2)cc1 (configuration not stated)	none
C=CC(=O)Nc1cccc(N(C)c2ccnc(Nc3ccc(N4CCN(C)CC4)cc3)n2)c1	none (no result: ANO1 block)
Cc1ccc(S(=O)(=O)CNC(=S)c2cccc(Cl)c2)cc1	none
COC(=O)CC(NC(=O)c1ccc(C)cc1)c1ccc2c(c1)OCO2 (configuration not stated)	CRFBP-R2 block 107
Cc1ccccc1C(=O)NCCNC(=O)c1cnccn1	none
COCCN(CCOC)C(=O)c1ccc(CSc2nc3ccccc3s2)cc1	ANO1 block 25
COc1ccc(-c2csc(NC(=O)CSc3n[nH]c(C)n3)n2)cc1	ANO1 block 25
CC(C)(C)N=Cc1c(O)ccc2oc3c(c12)CCCC3	CRFR2-BP ag 51
O=C(Cn1nc(Cl)nc1Cl)Nc1ccccc1	CRFBP-R2 block 61.1
C=CCC1(CC=C)CCCN1C(=O)c1cc(COc2cncc(Cl)c2)on1	ANO1 block 25 (no result: CRFBP-R2 block, CRFR2-BP ag)
O=C(Nc1ccc(F)cc1)Nc1ccccc1NS(=O)(=O)c1cccs1	none
COc1ccc(CC(=O)Nc2ccc(S(=O)(=O)N(C)C3CCN(C)CC3)cc2)cc1	none (no result: ANO1 block)
C[C@@H](NC(=O)[C@@H]1Cc2ccccc2CN1)C(=O)Nc1ccc2c(c1)OCO2	none
CC(=O)Nc1ccc2cc3ccc(NC(C)=O)cc3nc2c1	TMEM16A act -9.8
CCOC(=O)C(NCc1ccccn1)(NC(=O)c1cccnc1)C(F)(F)F (configuration not stated)	CRFBP-R2 block 61
CCOC(=S)SCc1cn2ccc(C)cc2n1	none
COc1ccc(C2=CC(c3ccco3)n3ncnc3N2)cc1 (configuration not stated)	CRFR2-BP ag 170, cardiac RTF act 83 (no result: ANO1 block)
Cc1cc(OCc2cc(C(=O)NCCN3CCCCC3CO)no2)cc(C)c1Cl (configuration not stated)	none
O=C(O)c1cccc(-n2c(/C=C/c3ccccc3)nc3ccccc3c2=O)c1	none
CCC1=NN(C(=O)c2ccc([N+](=O)[O-])cc2)C(O)(c2ccccc2)C1 (configuration not stated)	ANO1 block 25
Cc1c(-c2ncn[nH]2)sc(C#N)c1-c1ccccc1	CRFBP-R2 block 59
O=C(c1ccc2ccccc2c1)C1CCCN(C(=O)c2noc3c2CCCC3)C1 (configuration not stated)	ANO1 block 25
O=[N+]([O-])c1cc(C(F)(F)F)cc([N+](=O)[O-])c1NCCNC(=S)Nc1ccc(Cl)c(Cl)c1	ANO1 block 100
Brc1ccc(-c2nnc(Cc3ccccc3)o2)cc1	none (no result: cardiac RTF act, RTF Ca sens inh)
Oc1[nH]c2ccccc2c1N=Nc1c(F)c(F)c(Cl)c(F)c1F	none
COc1cc(/C=C2\SC(=S)N(NC(=O)c3ccc(O)cc3)C2=O)ccc1O	CRFR2-BP ag 53
C=C(C)c1cccc(C(C)(C)NC(=O)N2CCN(C/C=C/c3ccccc3)CC2)c1	none
O=[n+]1c2c(n([O-])c3cc(F)c(N4CCCC4)cc31)CCC2	cardiac RTF act 52.7
O=C(Nc1cccc(Cl)c1)C1COc2ccccc2O1 (configuration not stated)	none
CCN(CC)S(=O)(=O)c1cc([N+](=O)[O-])ccc1NNC(=O)Nc1ccc(Cl)c(Cl)c1	ANO1 block 25
CN(C)c1ccc(C=C2SC(=S)N(Cc3ccco3)C2=O)cc1	CRFR2-BP ag 169 (no result: TMEM16A act, cardiac RTF act, RTF Ca sens inh, ANO1 block)
COc1ccc(C(=O)Nc2cccc(-c3ccc4nncn4n3)c2)cc1OC	TMEM16A act -6.9
CCC(C)(C)NC(=O)c1ccc2c(c1)OCCO2	TMEM16A act -27
COc1ccccc1-c1ccc([C@@H]2C[C@H]3[C@H](CON3C)CN2C(=O)c2ccc(-c3ccccc3)cc2)cc1	none (no result: TMEM16A act, cardiac RTF act, RTF Ca sens inh, ANO1 block)
